Shown is part of a subset that was picked to be rich in hits.
Pf Dd2 growth = inhibitors of Plasmodium falciparum Dd2 growth; 120,000 tested, 4.3% active; P. falciparum Dd2 growth, SYBR Green, 72 h; Potency, µM (doses to about 28.9 µM), inactives show top-dose activity, negative = inhibition, most hits filed as inhibitors; active = well fitted inhibition curve with a large enough effect;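 note: plate controls were DMSO vehicle for no effect and reference drug for full effect; nearly all actives have a fitted effect of over 65% in size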
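Readout: SYBR Green fluorescence, 485 nm excitation, 535 nm emission, after ~16 h lysis at 37C. Before that, Dd2-infected red cells (2.5% hematocrit) grew 72 h with compound, 29 uM top final concentration.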
Active calls of the source: *; [ ] = another dose, or the depositor's remark. Potency is the fitted concentration of half-maximal effect.

For O=[S+]1([O-])NCC2(CCN(CC3CCCCC3)C2)Nc2ccccc21 (stereo not drawn) the results were Pf Dd2 growth 4.5µM*.
Screening CN1CCC2(Cc3ccccc3CN(C(=O)CCC(=O)O)C2)C1 (stereo not drawn) returned Pf Dd2 growth -7%.
Screening O=C(NCCn1cccc1-c1nc(-c2ccc3c(c2)OCO3)no1)c1ccc(F)cc1 returned Pf Dd2 growth 131%.
For COc1ccc(-c2nc3scc(CCNC(=O)Cc4ccc(F)cc4)n3n2)cc1 the results were Pf Dd2 growth -12%.
Screening Cc1ncsc1CN1CCCC(c2nc(-c3cccnc3)no2)CCNC(=O)CC1 (stereo not drawn) returned Pf Dd2 growth inactive.
For COC(=O)CCNC(=O)C1CN(S(=O)(=O)c2cccnc2)CC12CCCCC2 (stereo not drawn) the results were Pf Dd2 growth -10%.
Cc1cccc(C(=O)N2CCCC(c3noc(-c4cc5c(=O)[nH]c(C)cn5n4)n3)C2)c1 (stereo not drawn) was read as Pf Dd2 growth 5.6µM*.
`Cc1nc([C@@H]2CN(C(=O)c3cc(C)n(Cc4ccco4)c3C)C[C@H]2C(N)=O)n[nH]1` gave Pf Dd2 growth 8%.
For Cc1noc(C)c1CC(=O)N1CC[C@@H]2CN(S(C)(=O)=O)[C@@H]2C1 the results were Pf Dd2 growth inactive.
Cc1cc(C)n(C(C)C(=O)N2CCn3nc(Cc4ccccc4)cc3C2)n1 (stereo not drawn) was read as Pf Dd2 growth -28%.
For Cn1cnc(S(=O)(=O)NCC2Cn3cccc3CN2Cc2ccccc2)c1 (stereo not drawn) the results were Pf Dd2 growth -16%.
Cc1ccc(CSc2nc3cccnc3n2Cc2ccc(C(=O)NCCc3ccccc3)cc2)cc1 was read as Pf Dd2 growth -13%.
For O=C(CCn1ccc(=O)[nH]c1=O)N1CCc2nc(-c3ccccc3)[nH]c2C1 the results were Pf Dd2 growth inactive.
`O=C1NC2(Cc3ccccc31)CN(CC1CCCC1)C2` gave Pf Dd2 growth 13%[44.1 µM].
`CN1CCC(OC2CCN(S(=O)(=O)c3ccc(F)cc3F)CC2)CC1` gave Pf Dd2 growth -3%.
CCN(CC)Cc1cnc2c(C(=O)NCCc3c[nH]c4ccccc34)cnn2c1 was read as Pf Dd2 growth 8.9µM*.
C=CCNC(=O)c1cnn2c1CN([S+](=O)([O-])c1cccc(OC)c1)CC2 was read as Pf Dd2 growth -19%.
Screening CCOc1c(Br)cc(C2CC(=O)Nc3cc4c(cc32)OCO4)cc1OC (stereo not drawn) returned Pf Dd2 growth 3.2µM*.
Screening COc1ccc(N2CC(C(=O)NCC(F)F)NC2=O)cc1 (stereo not drawn) returned Pf Dd2 growth -8%[44.1 µM].
For CCOC(=O)c1nc(Nc2ccc(Cl)cc2)c2c(C)noc2n1 the results were Pf Dd2 growth 17%.
For Cc1ccc(NC(=O)CSc2nc(-c3ccco3)cc(C(F)(F)F)n2)cc1C the results were Pf Dd2 growth -29%.
For Cc1cn2nc(-c3nc(C4CCCN(C(=O)c5ccc(C)s5)C4)no3)cc2c(=O)[nH]1 (stereo not drawn) the results were Pf Dd2 growth -12%.
`CCOc1ccc(C(=O)OCc2cc(=O)n3nc(C4CC4)sc3n2)cc1` gave Pf Dd2 growth -7%.
O=C(NC1C[C@H]2CC[C@@H](C1)N2C(=O)c1cccc(C(F)(F)F)c1)c1ccncc1 (stereo partly drawn) was read as Pf Dd2 growth -10%.
Screening COc1cccc(NC(=O)Cn2c(=O)n(Cc3ccc(F)cc3)c(=O)c3sc4ccccc4c32)c1 returned Pf Dd2 growth -25%.
`COc1ccc(CN2CCC3(CC(C)=NO3)C2)cc1` (stereo not drawn) gave Pf Dd2 growth -12%[44.1 µM].
Screening CCc1c(C(=O)N2CCCC3(CCNC3)C2)[nH]c2ccccc12 (stereo not drawn) returned Pf Dd2 growth -5%.
For OCCNc1ncnc2ccc(-c3cccc(O)c3)cc12 the results were Pf Dd2 growth 8.9µM*.
For CN1CCN(c2nc3c(c(=O)[nH]2)CCN(Cc2ccc(C#N)cc2)CC3)CC1 the results were Pf Dd2 growth 73%[5.79 µM].
O=C1c2oc3ccccc3c(=O)c2C(c2cccc(O)c2)N1Cc1ccc(F)cc1 (stereo not drawn) was read as Pf Dd2 growth 14µM*.
`O=C(C[C@@H]1CCNC[C@@H]1Cc1cc(-c2ccccc2)on1)NC1CC1` gave Pf Dd2 growth 11%[44.1 µM].
For COc1ccc(C(=O)Nc2cnc(-c3ccc(Cl)cc3)nc2)cc1 the results were Pf Dd2 growth inactive.
For COc1ccc(-c2ccnc3nc(CCc4ccc(OC)c(OC)c4)nn23)cc1 the results were Pf Dd2 growth -12%.
O=C(Cc1ccc(Cl)cc1)N1CCC(c2n[nH]c(=O)n2-c2ccccc2)CC1 was read as Pf Dd2 growth inactive.
For COCCc1noc(C2Cc3ccccc3N2C(=O)Nc2ccc(C)cc2C)n1 (stereo not drawn) the results were Pf Dd2 growth inactive[5.79 µM].
CC(C)=CCn1c(-c2cc(C)oc2C)cn2cc(C(=O)N3CCCC3C)nc2c1=O (stereo not drawn) was read as Pf Dd2 growth 8.9µM*.
Screening COc1ccc(CN2CCc3nc(N4CCOCC4)[nH]c(=O)c3CC2)c(OC)c1OC returned Pf Dd2 growth inactive[5.79 µM].
For CCCNC(=O)CSc1nc(-c2ccc(OC)cc2)cc(C(F)(F)F)n1 the results were Pf Dd2 growth inactive.
For Cc1cccc(C)c1-n1ncc(C(=O)O)c1C1CCN(C(=O)OC(C)(C)C)CC1 the results were Pf Dd2 growth -2%.
For O=C1NC(=NC2CCCCC2)C2(CCN(CC3CCCCC3)CC2)N1c1cc(F)cc(F)c1 the results were Pf Dd2 growth 10%.
CN1C(=O)CC(C(=O)O)C12CCN(C(=O)CCc1cccnc1)CC2 (stereo not drawn) was read as Pf Dd2 growth -11%.
Cc1noc2c(-c3cccnc3NCCN(C)C)cc(-c3ccccc3)nc12 was read as Pf Dd2 growth inactive.
COc1cccc(C(=O)N2CCCC(c3nn[nH]n3)C2)c1 (stereo not drawn) was read as Pf Dd2 growth 40%.
Screening Cn1nc(C2CCCN(C(=O)C3CCOCC3)C2)n(C2CCCC2)c1=O (stereo not drawn) returned Pf Dd2 growth 39%.
`COc1cccc(OC)c1CN1CC[C@@H]2CN(S(C)(=O)=O)[C@@H]2C1` gave Pf Dd2 growth inactive.
Screening COc1cccc(C(=O)NCC2CCCN(Cc3cccc4nonc34)C2)c1OC (stereo not drawn) returned Pf Dd2 growth -15%.
CCc1nc(CN2CCCC(CO)(CC3CC3)C2)cs1 (stereo not drawn) was read as Pf Dd2 growth 13µM*.
Screening CCc1ccc(-n2c(SCc3nc(-c4cc(OC)ccc4OC)no3)nnc2-c2ccccc2)cc1 returned Pf Dd2 growth 11µM*.
For CCN(CC)C(=O)[C@@H]1C[C@H](n2cc(-c3cccc(OC)c3)nn2)CN1 the results were Pf Dd2 growth -13%.
Screening Fc1ccccc1Nc1c2c(nc3ccccc13)CCC2 returned Pf Dd2 growth -22%.
`O=C1NCCOCCCN(C(=O)NC2CCCCC2)[C@H]2CCCC[C@@H]12` gave Pf Dd2 growth 28%.
COCc1cc(NCCCNc2cccnc2)ncn1 was read as Pf Dd2 growth -2%.
`CCOc1ccc(-c2nonc2NC(=O)c2ccco2)cc1` gave Pf Dd2 growth 32%.
